High-throughput results: PubChem, National Center for Advancing Translational Sciences (NCATS)
Compounds with a hit are over-represented: about 20% of the library has one in this group of screens.
HCMV antiviral: blocks human cytomegalovirus replication | HFF cells, HCMV-luciferase reporter, 72 h; active compounds read low | activity change, negative = inhibition, % at 57.5 µM | 4.5% of 410,000 active | AID 1259415; in the data active = activity change below about -60%; inconclusive = no clear call, values can overlap the other calls; inactive = above about -39%
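Luciferase read-out from HCMV-luciferase-infected HFFs (MOI 1 PFU/cell) 72 h post infection at 37C; compounds added after 16 h cell attachment; activity normalized between buffer-only basal and Salinomycin (10uM) inhibitor controls.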
CHX counter: counter-screen for Shiga toxin inhibitors: cycloheximide protein synthesis inhibition. cell reporter, cycloheximide protein synthesis inhibition counterscreen. max response, %. 12% of 300,000 active. AID 2314; in the data active = max response mostly above about 13%, no sharp cut-off; inactive = mostly below about 14%; note: read at 38.3 µM for the half of the compounds with a filed dose
Shiga inhibitor: inhibitors of Shiga toxin in Vero cells; Vero cells, Shiga toxin protein synthesis inhibition reporter; inhibition, % at 38.7 µM; 9.2% of 290,000 active; in the data active = inhibition mostly above about 28%, no sharp cut-off; inactive = mostly below about 43%
Pf growth 96h: inhibits malaria parasite growth, 96 h; AID 504834; 6.9% of 320,000 active; Potency, µM (doses to about 28.7 µM), most hits filed as inhibitors; P. falciparum luciferase reporter growth, 96 h
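P. falciparum expressing integrated firefly luciferase, in erythrocytes at 2% hematocrit, 0.05% parasitemia, incubated with compounds 96 h at 37 C, 5% CO2. Growth inhibition read as loss of luminescence; two-generation exposure targets delayed-death apicoplast inhibitors.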
Pf growth 48h: inhibits P. falciparum growth in the first generation, 48 h. AID 504832. 5.9% of 310,000 active. P. falciparum luciferase growth in erythrocytes, 48 h. Potency, µM (highest dose often 28.7 µM), actives largely listed as inhibitors
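Luciferase-expressing P. falciparum in infected erythrocytes (2% hematocrit, 0.1% parasitemia final) in RPMI 1640/0.5% Albumax were exposed to compound for 48 hours at 37 C, 5% CO2; growth read as luminescence.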
Numbers stand for hits. Unless noted, calls come from the whole dose curve; as a rule, active = well fitted inhibition curve with a large enough effect; inconclusive = small, poorly fitted or top-dose-only effect, or another doubt; inactive = no such curve, though single readings can be large or run the other way.

For O=C(COc1ccccc1)Nc1ccccc1NS(=O)(=O)c1cccs1 the results were HCMV antiviral inactive, CHX counter inactive, Shiga inhibitor inactive, Pf growth 96h inactive and Pf growth 48h inactive.
`O=C(c1ccc(F)cc1F)N1CCCC(c2nc(-c3cccs3)no2)C1` (stereo not given) gave HCMV antiviral inconclusive, CHX counter inactive, Shiga inhibitor inactive, Pf growth 96h inactive and Pf growth 48h inactive.
COc1ccc(CCNC(=O)Cn2cc(C(F)(F)F)cc(Cl)c2=O)cc1OC was read as HCMV antiviral inactive, CHX counter inactive, Shiga inhibitor inactive, Pf growth 96h inconclusive and Pf growth 48h 6.6µM.
For COc1ccc(C(=O)c2ccccc2O)c(O)c1 the results were HCMV antiviral inactive, Pf growth 96h inconclusive and Pf growth 48h 4.1µM.
`COc1ccc(NC(=O)NCCC2=CCCCC2)cc1` gave HCMV antiviral inactive, CHX counter 28, Shiga inhibitor 71, Pf growth 96h inactive and Pf growth 48h inactive.
Screening O=C(O)c1ccc(S(=O)(=O)Nc2cccc(CP(=O)(c3ccccc3)c3ccccc3)c2)cc1 returned HCMV antiviral inactive, CHX counter inactive, Shiga inhibitor inactive, Pf growth 96h inconclusive and Pf growth 48h inactive.
Screening CN(CCCC1CCCC1)C(=O)c1cc(COc2ccc(F)c(F)c2)on1 returned HCMV antiviral inactive, CHX counter inactive, Shiga inhibitor inactive, Pf growth 96h inconclusive and Pf growth 48h inactive.
For COCC1CCCCN1C(=O)c1cc(COc2ccc3ncccc3c2)on1 (stereo not given) the results were HCMV antiviral -84, CHX counter inactive, Shiga inhibitor inactive, Pf growth 96h inactive and Pf growth 48h inactive.
For CC(=O)Nc1ccc(NC2=Nc3ccccc3N3C2=Nc2c(c(C)nn2-c2ccccc2)C3c2ccccc2)cc1 (stereo not given) the results were HCMV antiviral -99, CHX counter inactive, Shiga inhibitor inactive, Pf growth 96h inconclusive and Pf growth 48h 0.93µM.
Screening Clc1ccc(CN2CCN(c3ccccc3)CC2)cn1 returned HCMV antiviral inactive, CHX counter inactive, Shiga inhibitor inactive, Pf growth 96h inconclusive and Pf growth 48h inactive.
For CC1SCC(NC(=O)c2ccc(Cl)cc2)CS1 (stereo not given) the results were HCMV antiviral inactive, CHX counter 29, Shiga inhibitor 49, Pf growth 96h inactive and Pf growth 48h inactive.
For Cc1ccc(C(=O)NNC(=O)CCC(=O)NCc2ccccc2)cc1Br the results were HCMV antiviral inactive, CHX counter inactive, Shiga inhibitor inactive, Pf growth 96h inactive and Pf growth 48h inactive.
For O=C(Cc1cccs1)N1CCN(c2cccc(Cl)c2)CC1 the results were HCMV antiviral inactive, CHX counter inactive, Shiga inhibitor inactive, Pf growth 96h inactive and Pf growth 48h inactive.
COc1cccc(-c2c(C(=O)N/N=C(\C)c3cccs3)nnn2-c2nonc2N)c1 was read as HCMV antiviral active, CHX counter inactive, Shiga inhibitor inactive, Pf growth 96h inactive and Pf growth 48h inactive.
Screening COC(=O)c1sc(N2CCN(c3ccc(Cl)cc3)CC2)nc1N returned HCMV antiviral inactive, CHX counter inactive, Shiga inhibitor inactive, Pf growth 96h inactive and Pf growth 48h inactive.
For CC1CN(S(=O)(=O)c2cccc(C(=O)N(CCc3ccccc3)Cc3ccccc3)c2)CC(C)O1 (stereo not given) the results were Pf growth 96h inconclusive and Pf growth 48h 2.94µM.
`O=C1C=C(OCCCl)CC(c2cccc(Cl)c2)O1` (stereo not given) gave HCMV antiviral inactive.
For CC[n+]1c(/C=C2\C=C(C)CC(C)C2)sc2ccccc21 (stereo not given) the results were CHX counter inactive, Shiga inhibitor inactive, Pf growth 96h inconclusive and Pf growth 48h inconclusive.
For COc1cc(CN2CCCCC2)ccc1OCc1ccccc1 the results were HCMV antiviral inactive, CHX counter 32, Shiga inhibitor 56, Pf growth 96h inconclusive and Pf growth 48h inactive.
`CN(C)c1ccc(/C=C/c2cc[n+]([O-])cc2)cc1` gave CHX counter 42.0, Shiga inhibitor 172.3, Pf growth 96h 2.08µM and Pf growth 48h inactive.
`FC(F)(F)c1cccc(Nc2nc3nonc3nc2Nc2ccc(Cl)cc2)c1` gave HCMV antiviral -98.0.
Screening O=C1NC(=S)N/C1=C\c1cccnc1 returned HCMV antiviral inconclusive, CHX counter inactive, Shiga inhibitor inactive, Pf growth 96h inactive and Pf growth 48h inactive.
COc1ccc(N=Cc2cc3c(cc2O)OC(N)=C(C#N)C3c2ccccc2)cc1 (stereo not given) was read as HCMV antiviral inactive, CHX counter 10.7, Shiga inhibitor inactive, Pf growth 96h inactive and Pf growth 48h inactive.
For CCc1nc(Nc2ccncc2)c2oc3ccccc3c2n1 the results were HCMV antiviral -105, CHX counter inactive, Shiga inhibitor inactive and Pf growth 48h 13µM.
Screening CN(C)c1cccc(NC(=O)CCc2ccccc2)c1 returned HCMV antiviral inactive, CHX counter 18.0, Shiga inhibitor 67.7 and Pf growth 48h inactive.
`CC(C)Oc1ccc(CNC(=O)c2cnc3sc(N4CCCC4)nn3c2=O)cc1` gave HCMV antiviral inactive.
`Cc1ccc(NS(=O)(=O)c2cc(Br)cc3c2N(C(=O)C2CC2)CC3)cc1C` gave HCMV antiviral -75.
CCc1ccc(-c2nc(CS(=O)CC(=O)NCCCN3CCOCC3)c(C)o2)cc1 (stereo not given) was read as HCMV antiviral inactive, CHX counter inactive, Shiga inhibitor inactive, Pf growth 96h 7.38µM and Pf growth 48h inactive.
Screening CCOc1ccccc1C(=O)NCCNC(=O)c1ccccc1OCC returned HCMV antiviral inactive.
`CCOC(=O)c1cc2c(=O)n3ccccc3nc2n(Cc2ccco2)c1=NC(=O)c1cccc(OC)c1` gave HCMV antiviral inactive, CHX counter inactive, Shiga inhibitor inactive, Pf growth 96h inconclusive and Pf growth 48h inconclusive.
Screening c1ccc(Nc2ccccn2)cc1 returned HCMV antiviral inactive, CHX counter 17.4, Shiga inhibitor inactive and Pf growth 48h inactive.
Screening COc1ccccc1CNC(=O)c1ccc(NC2=NC3CS(=O)(=O)CC3S2)cc1 (stereo not given) returned HCMV antiviral inactive, CHX counter inactive, Shiga inhibitor inactive, Pf growth 96h 11.7µM and Pf growth 48h inactive.
Screening N#CC1=C2N=C(N)c3ccccc3N2C2=C(C(=O)CCC2)C1c1ccccc1F (stereo not given) returned HCMV antiviral inactive, CHX counter inactive, Shiga inhibitor inactive, Pf growth 96h inconclusive and Pf growth 48h inactive.
For Cc1ccc(-c2c[n+](CC(=O)Nc3c(C)cccc3C)c3n2CCC3)cc1 the results were HCMV antiviral -68, CHX counter inactive, Shiga inhibitor inactive, Pf growth 96h 15µM and Pf growth 48h inconclusive.
`COc1ccccc1N1CCN(c2ncnc3c2oc2ccccc23)CC1` gave HCMV antiviral inactive, CHX counter 8.6, Shiga inhibitor inactive, Pf growth 96h inactive and Pf growth 48h inconclusive.
Cc1ccc(NC(=S)N2CCN(S(=O)(=O)c3c(F)cccc3F)CC2)cc1C was read as HCMV antiviral inactive, CHX counter inactive, Shiga inhibitor inactive, Pf growth 96h inactive and Pf growth 48h inactive.
`Cc1ccc(CNC(=O)CCSCc2cnn(-c3ccccc3)c2-n2cccc2)cc1` gave HCMV antiviral inactive.
